Results filed as inconclusive are left out. The source made the active and inactive calls. Calls follow the shape of the dose curve; as a rule, active = well fitted curve in the direction sought with a large enough effect; inconclusive = small, poorly fitted or top-dose-only effect, or another doubt; inactive = no such curve, though single readings can be large; an effect the other way counts as inactive or inconclusive. Positions of bridges follow the written chain, without caps; N, C: chain ends. Non-standard residues stand in square brackets, D forms with d. Residues, ends and D or L forms follow the SMILES beside them. ξ: configuration not given here. *: point of attachment. Octanoyl(6-Me) = CCC(C)CCCCC(=O)*; ξThr(3R) = C[C@@H](O)C(N)C(=O)O; dDab = NCC[C@@H](N)C(=O)O; Dab = NCC[C@H](N)C(=O)O
Experiments:
[1] = Quantitative High-Throughput drug screen in 47 multiple myeloma cell lines against the NCATS MIPE library collection: LP1_DSMZ cell viability assay (AID 1918982); also: nearly all actives have a fitted effect of over 35% in size; also: potency is read from the fitted curve at half-maximal effect
Outline: (§1)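 MIPE 4.0 approved/investigational drugs; 500 cells/well; 48 h 37 °C humidified 5% CO2; CTG luminescence readout; DMSO = 100%, media = 0% viability.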

[2] = Quantitative High-Throughput drug screen in 47 multiple myeloma cell lines against the NCATS MIPE library collection: KMS28PE_JCRB cell viability assay (AID 1918983); also: nearly all actives have a fitted effect of over 35% in size; also: potency is read from the fitted curve at half-maximal effect
Outline: as §1

[3] = Quantitative High-Throughput drug screen in 47 multiple myeloma cell lines against the NCATS MIPE library collection: KMS34_JCRB cell viability assay (AID 1918985); also: nearly all actives have a fitted effect of over 40% in size; also: potency is read from the fitted curve at half-maximal effect
Outline: as §1

[4] = Quantitative High-Throughput drug screen in 47 multiple myeloma cell lines against the NCATS MIPE library collection: OCIMY7_PLB cell viability assay (AID 1918987); conditions: OCI-MY7 myeloma viability, CellTiter-Glo ATP, 48 h; viability (% of DMSO): at 45.8 µM (top of the series); also: nearly all actives have a fitted effect of over 65% in size; also: potency is read from the fitted curve at half-maximal effect
Outline: as §1

[5] = Quantitative High-Throughput drug screen in 47 multiple myeloma cell lines against the NCATS MIPE library collection: OCIMY5_PLB cell viability assay (AID 1918988); also: nearly all actives have a fitted effect of over 65% in size; also: potency is read from the fitted curve at half-maximal effect
Outline: as §1

[6] = Quantitative High-Throughput drug screen in 47 multiple myeloma cell lines against the NCATS MIPE library collection: OPM1_PLB cell viability assay (AID 1918989); also: nearly all actives have a fitted effect of over 40% in size; also: potency is read from the fitted curve at half-maximal effect
Outline: as §1

[7] = Quantitative High-Throughput drug screen in 47 multiple myeloma cell lines against the NCATS MIPE library collection: SKMM1_PLB cell viability assay (AID 1919863); conditions: SKMM1 myeloma viability, CellTiter-Glo ATP, 48 h; viability: active compounds read low; also: nearly all actives have a fitted effect of over 35% in size; also: potency is read from the fitted curve at half-maximal effect
Outline: as §1

[8] = Quantitative High-Throughput drug screen in 47 multiple myeloma cell lines against the NCATS MIPE library collection: XG6_PLB cell viability assay (AID 1919865); also: nearly all actives have a fitted effect of over 40% in size; also: potency is read from the fitted curve at half-maximal effect
Outline: as §1

[9] = Quantitative High-Throughput drug screen in 47 multiple myeloma cell lines against the NCATS MIPE library collection: XG1_PLB cell viability assay (AID 1919866); also: nearly all actives have a fitted effect of over 35% in size; also: potency is read from the fitted curve at half-maximal effect
Outline: as §1

[10] = Quantitative High-Throughput drug screen in 47 multiple myeloma cell lines against the NCATS MIPE library collection: VP6_DJ cell viability assay (AID 1919867); also: nearly all actives have a fitted effect of over 40% in size; also: potency is read from the fitted curve at half-maximal effect
Outline: as §1

[11] = Quantitative High-Throughput drug screen in 47 multiple myeloma cell lines against the NCATS MIPE library collection: UTMC2_PLB cell viability assay (AID 1919868); conditions: CellTiter-Glo ATP luminescence, 48 h; viability (% of DMSO control): at 45.8 µM (top of the series); also: nearly all actives have a fitted effect of over 55% in size; also: potency is read from the fitted curve at half-maximal effect
Outline: as §1

[12] = Quantitative High-Throughput drug screen in 47 multiple myeloma cell lines against the NCATS MIPE library collection: RPMI8226_ATCC cell viability assay (AID 1919871); also: nearly all actives have a fitted effect of over 30% in size; also: potency is read from the fitted curve at half-maximal effect
Outline: as §1

[13] = Quantitative High-Throughput drug screen in 47 multiple myeloma cell lines against the NCATS MIPE library collection: OPM2_DSMZ cell viability assay (AID 1919872); also: nearly all actives have a fitted effect of over 30% in size; also: potency is read from the fitted curve at half-maximal effect
Outline: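 We plated 500 myeloma cells per well, pinned in MIPE 4.0 compounds, and incubated for 48 hours at 37C. ATP was then quantified with CellTiter-Glo, with DMSO and media-only wells defining 100% and 0%.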

[14] = Quantitative High-Throughput drug screen in 47 multiple myeloma cell lines against the NCATS MIPE library collection: PE2_PLB cell viability assay (AID 1919869); also: nearly all actives have a fitted effect of over 35% in size
Outline: as §1

[15] = Quantitative High-Throughput drug screen in 47 multiple myeloma cell lines against the NCATS MIPE library collection: PCM6_Riken cell viability assay (AID 1919870); also: nearly all actives have a fitted effect of over 30% in size
Outline: as §1

[16] = Quantitative High-Throughput drug screen in 47 multiple myeloma cell lines against the NCATS MIPE library collection: KMS11_JCRBsus cell viability assay (AID 1919873); also: nearly all actives have a fitted effect of over 50% in size
Outline: as §1

[17] = Quantitative High-Throughput drug screen in 47 multiple myeloma cell lines against the NCATS MIPE library collection: KMS28BM_JCRB cell viability assay (AID 1919874); also: nearly all actives have a fitted effect of over 35% in size
Outline: as §1

[18] = Quantitative High-Throughput drug screen in 47 multiple myeloma cell lines against the NCATS MIPE library collection: L363_DSMZ cell viability assay (AID 1918984); also: nearly all actives have a fitted effect of over 40% in size
Outline: as §1

[19] = Quantitative High-Throughput drug screen in 47 multiple myeloma cell lines against the NCATS MIPE library collection: U266_ATCC cell viability assay (AID 1919864); also: nearly all actives have a fitted effect of over 35% in size
Outline: as §1

[20] = molecular target: Cytochrome P450 3A4 (Homo sapiens) (UniProt P08684); test: qHTS for inhibitors of CYP3A4 against the NCATS DSHEA and TCM libraries (AID 1919971);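 also: % is scaled to controls: 0 for no effect and ±100 for the full control effect; inhibition lowers luminescence from luciferin made by CYP3A4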
Chain of Cytochrome P450 3A4 (Homo sapiens) (P08684 whole entry, looked up, canonical isoform): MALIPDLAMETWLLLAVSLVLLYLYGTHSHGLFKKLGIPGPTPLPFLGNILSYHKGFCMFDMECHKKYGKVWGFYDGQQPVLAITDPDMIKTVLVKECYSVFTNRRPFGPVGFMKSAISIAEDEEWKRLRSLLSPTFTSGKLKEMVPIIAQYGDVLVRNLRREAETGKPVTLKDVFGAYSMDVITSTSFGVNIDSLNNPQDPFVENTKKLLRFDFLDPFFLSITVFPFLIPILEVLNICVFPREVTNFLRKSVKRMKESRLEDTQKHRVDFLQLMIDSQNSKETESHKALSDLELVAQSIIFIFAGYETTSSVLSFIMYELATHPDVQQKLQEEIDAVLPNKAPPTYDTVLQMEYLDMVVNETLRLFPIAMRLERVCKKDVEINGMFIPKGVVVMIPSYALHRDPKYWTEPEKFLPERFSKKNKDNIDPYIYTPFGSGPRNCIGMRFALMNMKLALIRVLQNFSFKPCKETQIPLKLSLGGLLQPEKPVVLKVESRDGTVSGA
Outline: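 Read-out is luminescence after P450-Glo detection (30 min, RT). Before that: 15 min compound–enzyme preincubation, then 30-45 min reaction with 1x NADPH regeneration solution, substrate concentration isoform-specific.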

FC(F)c1nc2ccccc2n1-c1nc(N2CCOCC2)nc(N2CCOCC2)n1
active: Potency [1] 20.9 nM | Potency [2] 418 nM | Potency [3] 1320 nM | Potency [4] 372 nM | Potency [5] 1320 nM | Potency [6] 469 nM | Potency [7] 1480 nM | Potency [8] 590 nM | Potency [9] 209 nM | Potency [10] 132 nM | Potency [11] 118 nM | Potency [12] 296 nM | Potency [13] 2090 nM

C=C1C[C@@]2(O)O[C@@]3(C[C@H]2C(C)C)[C@H](C)CC[C@H]13
inactive: Potency [1] | Potency [2] | Potency [3] | Potency [5] | Potency [6] | viability [7] 114% | Potency [8] | Potency [9] | Potency [10] | Potency [11] | Potency [14] | Potency [15] | Potency [12] | Potency [13] | Potency [16] | Potency [17]

C[C@@]12C[C@@]3(O)O[C@@H](O1)[C@]1(COC(=O)c4ccccc4)[C@@H]3C[C@@]12O[C@@H]1O[C@H](CO)[C@@H](O)[C@H](O)[C@@H]1O
inactive: Potency [1] | Potency [2] | Potency [18] | Potency [5] | Potency [6] | Potency [19] | Potency [8] | Potency [9] | Potency [14] | Potency [15] | Potency [12] | Potency [13] | Potency [17] | Potency [20]
active: Potency [10] 2640 nM

NC(=O)c1ncn([C@@H]2O[C@H](CO)[C@@H](O)[C@@H]2O)c1N
inactive: Potency [1] | Potency [2] | Potency [3] | Potency [6] | viability [7] 159% | Potency [19] | Potency [8] | Potency [14] | Potency [15] | Potency [13] | Potency [17]

COC(=O)[C@@H]1[C@H]2C[C@@H]3c4[nH]c5ccccc5c4CCN3C[C@@H]2CC[C@@H]1O
inactive: Potency [1] | Potency [2] | Potency [18] | Potency [4] | Potency [6] | Potency [8] | Potency [9] | Potency [10] | Potency [11] | Potency [14] | Potency [15] | Potency [13] | Potency [16]

CCC(C)CCCCC(=O)N[C@@H](CCN)C(=O)NC(C(=O)N[C@H](CCN)C(=O)N[C@@H]1CCNC(=O)C([C@@H](C)O)NC(=O)[C@@H](CCN)NC(=O)[C@@H](CCN)NC(=O)[C@@H](CC(C)C)NC(=O)[C@H](Cc2ccccc2)NC(=O)[C@H](CCN)NC1=O)[C@@H](C)O (stereo partly drawn) ({Octanoyl(6-Me)}-[Dab][ξThr(3R)][dDab][dDab][Dab]F[dL][dDab][dDab][ξThr(3R)]; lactam 4-C)
inactive: Potency [1] | Potency [2] | Potency [3] | Potency [4] | viability [7] 110% | Potency [9] | Potency [10] | Potency [14] | Potency [15] | Potency [12] | Potency [13] | Potency [17]
